Compounds with a hit are over-represented: about 1.6% of the library has one in this group of screens.
Myeloid diff 2: induction of myeloid progenitor differentiation, primary screen, cell-based, flow cytometry, MLPCN library; ER-HoxA9 myeloid progenitors, lysozyme-GFP differentiation; calls only at 10 µM; 360,000 tested, 1% active; AID 624256, 2012;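 active = normalized GFP-positive differentiation at or above the plate's own cutoff, the solvent-only control mean plus 3 SD; inconclusive = no clear call, values can overlap the other calls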;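 also: cells exposed to compound for four days before flow analysis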
N-glyco inh: increase of ERlucT glycosylation luciferase signal, primary screen, N-linked glycosylation inhibitor project, D54 ERlucT cells, luminescence, set 2. D54 ERlucT glycosylation luciferase reporter, 24 h; percent of 100 nM tunicamycin response. AID 588692, 2011. 360,000 tested, 0.23% active. reporter increase, % at 12.5 µM;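 active = mean luciferase reporter signal, scaled so untreated is 0 and the glycosylation-blocking control 100, at or above a set limit in every replicate; inconclusive = mean reaches the limit but not every replicate does; inactive = mean below the limit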;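 also: luciferase carries N-glycosylation sites so blocking glycosylation raises the light; 0% = median of neutral control wells and 100% = median of 100 nM tunicamycin wells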
ABCB6 inh 2: ABCB6 transporter inhibitors, primary screen, K562-ABCB6 cells, flow cytometry, MLPCN library; ATP-binding cassette sub-family B member 6 (Homo sapiens), Q9NP58; K562-ABCB6 porphyrin accumulation, 1 h; active compounds read low; fluorescence ratio to DMSO, % at 10 µM; 360,000 tested, 0.19% active; AID 602162, 2011;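 active = fluorescence ratio to DMSO below 75%, the collection mean minus 3 SD; inconclusive = too few cells collected in the well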;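 also: signal is porphyrin accumulated inside mitochondria; 100% equals median channel fluorescence of DMSO control wells; lower ratio means ABCB6 inhibition with less porphyrin fluorescence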
Target sequence (Q9NP58 whole entry, looked up): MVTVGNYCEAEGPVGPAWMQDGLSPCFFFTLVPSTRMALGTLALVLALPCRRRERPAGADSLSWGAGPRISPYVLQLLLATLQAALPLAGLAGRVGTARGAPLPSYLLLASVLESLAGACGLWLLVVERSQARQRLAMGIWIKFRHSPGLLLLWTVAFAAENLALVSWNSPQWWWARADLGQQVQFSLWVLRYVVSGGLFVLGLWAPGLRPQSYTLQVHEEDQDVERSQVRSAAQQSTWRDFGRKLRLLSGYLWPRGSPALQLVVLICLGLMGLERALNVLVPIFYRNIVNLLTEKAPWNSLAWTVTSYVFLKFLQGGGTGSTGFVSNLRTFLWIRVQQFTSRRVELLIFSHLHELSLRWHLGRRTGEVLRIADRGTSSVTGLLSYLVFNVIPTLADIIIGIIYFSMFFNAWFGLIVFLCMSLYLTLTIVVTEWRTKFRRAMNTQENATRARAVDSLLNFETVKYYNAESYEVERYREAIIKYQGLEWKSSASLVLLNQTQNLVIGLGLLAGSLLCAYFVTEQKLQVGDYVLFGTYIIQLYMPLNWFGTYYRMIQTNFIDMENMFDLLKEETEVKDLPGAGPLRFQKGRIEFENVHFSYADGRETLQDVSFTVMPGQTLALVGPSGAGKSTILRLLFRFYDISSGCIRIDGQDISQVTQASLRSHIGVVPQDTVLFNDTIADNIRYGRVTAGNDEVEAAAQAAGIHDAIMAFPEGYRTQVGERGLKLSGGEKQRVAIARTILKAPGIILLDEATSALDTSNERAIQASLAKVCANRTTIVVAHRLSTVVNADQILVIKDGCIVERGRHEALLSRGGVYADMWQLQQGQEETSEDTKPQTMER
RAD54 inh: inhibitors of human RAD54 branch migration, primary screen, biochemical, fluorescence, single point; DNA repair and recombination protein RAD54-like (Homo sapiens), Q92698; AID 602329, 2012; 360,000 tested, 0.14% active; inhibition, % at 10.4 µM; RAD54 Holliday junction branch migration, FAM/BHQ fluorescence;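 active = mean normalized replicate activity at least 40 and at least half of replicates scoring 40 or more; inconclusive = only one of the two criteria met; inactive = mean below 40 and under half of replicates reaching 40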;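 also: 0% = median of neutral control wells and 100% = median of positive control wells; inhibitors cause a drop in the FAM fluorescence signal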
Vif inh: HIV Vif self-association inhibitors, primary screen, imaging, HEK293T, single point; HEK293T cells, Vif self-association by quenched fluorescence, 24 h; 340,000 tested, 0.35% active; inhibition, % at 7.49 µM; AID 602346, 2012; in the data active = inhibition above about 50%, passing the limit was not always enough; inconclusive = no clear call, values can overlap the other calls; inactive = below about 31%
Myeloid diff: inducers of myeloid progenitor differentiation, confirmation, cell-based, GFP/Mac1 flow cytometry, cherry pick 01 | calls only | shares compounds with Myeloid diff 2 | 2,300 tested, 2% active | ER-HoxA9 myeloid progenitors, GFP/Mac1 double-positive flow;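 active = share of green or green-and-red cells above 9 and 9% in run 1 or 4 and 3% in run 2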
GFP autofluor: compound fluorescence in myeloid differentiation counter-screen | ER-HoxA9 myeloid progenitors, no estrogen, GFP autofluorescence flow cytometry; vehicle wells 0%, positive control 100% | fluorescence response, % (test concentration not listed) | 2,300 tested, 7.4% active | shares compounds with Myeloid diff 2;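 active = over 5% cells positive for green fluorescent reporter, or over 2% positive for both it and APC stain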;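 also: range taken on the double positive population between DMSO and positive control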
Starred values were filed as active, the others as inactive; i = inactive; u = inconclusive; x = not tested or not shown; + = active, no number.

SMILES	Myeloid diff 2	N-glyco inh	ABCB6 inh 2	RAD54 inh	Vif inh	Myeloid diff	GFP autofluor
CCCCOCC(O)Cn1c(C)nc2ccccc21 (stereo unspecified)	i	-0.9	96.0	x	-3.4	x	x
CCC(=O)Nc1ccc(/C(C)=N\NS(=O)(=O)c2ccc(C)cc2)cc1	+	8.8	98.0	-5.0	-1.5	i	0.5
Cc1ccc(C)c(-c2csc(NC(=O)C3=COCCO3)n2)c1	i	-1.8	104.0	x	-22.9	i	0.4
CO[C@@H]1CN(C)C(=O)c2cc(NC(=O)Nc3ccc4c(c3)OCO4)ccc2OC[C@H](C)NC[C@H]1C	x	x	x	-4.8	x	x	x
C[C@@H]1CN([C@@H](C)CO)C(=O)c2cc(NC(=O)Nc3ccc4c(c3)OCO4)ccc2O[C@@H](C)CCCCO[C@@H]1CN(C)S(=O)(=O)c1cn(C)cn1	x	x	x	-5.5	x	x	x
COc1cccc2sc(N3CCN(C(=O)c4ccc([N+](=O)[O-])o4)CC3)nc12	+	16.0	104.0	-4.7	-2.2	i	0.0
Cc1ccc2cccc(NC(=S)NC(=O)c3ccccc3)c2n1	i	2.9	97.0	-3.1	-6.2	i	0.6
Cc1noc(C)c1S(=O)(=O)Nc1ccc2c(c1)C(=O)N([C@@H](C)CO)C[C@@H](C)[C@H](CN(C)C(=O)Nc1ccc(F)cc1)OCCCC[C@@H](C)O2	x	x	x	-2.2	x	x	x
CCN1CCN(CCCNC(=O)CS(=O)(=O)Cc2nc(-c3cccc(OC)c3)oc2C)CC1	i	-0.2	102.0	x	6.0	i	0.6
Cc1cccc(N2CCN(C(=S)NCCc3ccccc3)CC2)c1C	+	4.2	100.0	0.5	-13.0	i	0.0
O=C(CSc1nc2ccsc2c(=O)n1NC(=O)c1ccccc1)Nc1nccs1	+	-1.4	102.0	0.0	5.0	i	0.0
C[C@@H]1CCCCO[C@@H](CN(C)C(=O)c2ccncc2)[C@H](C)CN([C@@H](C)CO)C(=O)c2cc(NC(=O)C3CCCCC3)ccc2O1	x	x	x	2.9	x	x	x
CN(C)c1ccc(-c2cc(O)c3ncccc3c2)cc1	u	-3.7	91.0	1.0	12.7	x	x
CC1(C)O[C@@H]2C[C@H]3[C@@H]4C[C@H](F)C5=CC(=O)C=C[C@]5(C)[C@H]4[C@@H](O)C[C@]3(C)[C@]2(C(=O)CO)O1	u	7.3	95.0	-9.1	-5.3	x	x
O=C(O)c1cccc(S(=O)(=O)NCCc2ccccc2)c1	i	2.3	95.0	x	4.2	x	x
Nc1ncnc2c1ncn2[C@@H]1O[C@H](COP(=O)(O)OP(=O)(O)OP(=O)(O)O)[C@@H](O)[C@H]1O	i	0.5	100.0	-10.2	-3.6	x	x
CCCCn1c(-c2ccc(C(C)(C)C)cc2)nc2cc3[nH]c(=O)c(C(C)C)nc3cc21	+	-7.9	104.0	3.9	-4.6	i	1.5
O=S(=O)(c1cccc(-c2nnc(SCc3ccc(Cl)cc3)o2)c1)N1CCCCC1	+	-2.5	99.0	-14.4	-9.1	i	19.4*
Oc1ccc(/C=C/c2ccc3ccccc3n2)cc1	+	-18.5	101.0	14.7	19.5	i	20.3*
Cc1cc(C)n(-c2nc3ccccc3nc2N2CCN(C(=O)c3ccc(F)cc3)CC2)n1	i	-2.1	102.0	3.7	-4.2	i	0.0
O=C1c2ccccc2S(=O)(=O)N1CC(O)COc1ccc(Cl)cc1 (stereo unspecified)	i	0.7	85.0	-7.8	0.0	x	x
COc1cccc(-c2ccc3c(c2)[C@@H]2[C@@H](CCN2S(=O)(=O)c2ccccc2OC)[C@@H](CO)N3)c1	x	x	x	2.0	x	x	x
C[C@@H]1CN([C@@H](C)CO)C(=O)c2cc(/C=C/c3ccccc3)cnc2O[C@H]1CN(C)C(=O)C1CCCCC1	x	x	x	-6.1	x	x	x
O=C1N[C@@H](Cc2ccccc2)COC(=O)[C@@H](Cc2ccc(F)cc2)CC/C=C/C[C@@H]1CC(=O)N(CCO)Cc1ccccc1	+	0.9	91.0	-9.3	-9.3	i	0.0
COc1ccc(C(=O)NC(=S)Nc2cccc(S(=O)(=O)N3CCOCC3)c2)cc1	i	u	88.0	x	-2.5	i	0.0
SMILES	Myeloid diff 2	N-glyco inh	ABCB6 inh 2	RAD54 inh	Vif inh	Myeloid diff	GFP autofluor
O=C(NCCN1CCOCC1)c1cc(-c2ccccc2)on1	i	12.9	103.0	-2.0	1.2	x	x
C[C@@H]1CN([C@@H](C)CO)C(=O)Cc2cc(NC(=O)CCC(F)(F)F)ccc2O[C@@H]1CN(C)Cc1ccccc1	x	x	x	-4.0	x	x	x
COc1cc(C2CC(=O)Nc3cc(C)c(C)cc32)cc(OC)c1OC (stereo unspecified)	+	20.8	98.0	x	-4.4	i	2.1
COCCCN1C(=O)C(CC(=O)NCc2cccc3ccccc23)CC(C(=O)N2CCCCCC2)=C1C (stereo unspecified)	i	x	96.0	x	x	x	x
Cc1cc(C)nc(SCc2ccc(C(=O)N/N=C/c3ccccn3)cc2)n1	i	4.3	92.0	x	0.7	i	0.4
C[C@H]1CCCCO[C@@H](CN(C)C(=O)Nc2ccc(C(F)(F)F)cc2)[C@@H](C)CN([C@@H](C)CO)C(=O)c2cc(NC(=O)c3ccncc3)ccc2O1	x	x	x	4.5	x	x	x
O=C(CSc1nc2ccc(F)cc2c(=O)n1-c1ccccc1)Nc1ccc2c(c1)CCC2	+	-0.1	i	2.0	x	i	0.0
CC(C)CNC(=O)NC(=O)COc1ncnc2sccc12	+	-0.1	97.0	-5.1	3.8	i	0.0
Cc1cc(C)nc(Sc2ccc([N+](=O)[O-])cc2[N+](=O)[O-])n1	i	13.6	100.0	x	-4.0	x	x
CCC(C)Nc1nc(OC(C(F)(F)F)C(F)(F)F)nc(OC(C(F)(F)F)C(F)(F)F)n1 (stereo unspecified)	+	1.3	112.0	-7.2	16.2	i	0.4
COc1cccc(OC)c1C(=O)Nc1nc2ccc(S(C)(=O)=O)cc2s1	+	-2.4	94.0	-6.7	-5.4	i	0.0
CN1CCN(c2ccc(CNC(=O)c3ccc(-c4ccc(F)c(F)c4)c4ccoc34)cc2)CC1	+	-9.1	101.0	2.8	0.0	i	2.5
CCN1/C(=C/c2cccc[n+]2C)Sc2ccc(OC)cc21	u	-0.7	347.0	46.0	x	x	x
C[C@@H]1CCCCO[C@H](CN(C)S(=O)(=O)c2cccs2)[C@@H](C)CN([C@H](C)CO)C(=O)c2cc(NS(C)(=O)=O)ccc2O1	x	x	x	-0.3	x	x	x
O=CNc1ccc2c3c(cccc13)-c1ccccc1-2	+	1.0	109.0	-2.7	56.0*	i	0.3
CC1CCC(NC(=O)CC(C)(C)Cc2nc3ccccc3c(=O)[nH]2)CC1 (stereo unspecified)	i	-2.0	91.0	-8.2	-3.4	i	1.2
Cc1ccc(CNc2nc(NCC3CC3)nc3ccsc23)c(C)c1	+	-8.9	97.0	3.0	-6.2	i	0.0
C[C@@H]1CCCCO[C@@H](CN(C)S(C)(=O)=O)[C@@H](C)CN([C@@H](C)CO)C(=O)c2cc(NS(C)(=O)=O)ccc2O1	x	x	x	5.7	x	x	x
